Outcome and AC50 data for 19 compounds are collected here from PubChem BioAssay (EPA / NIEHS).

Records with an inconclusive call do not appear. Activity calls are given as the source filed them. The calls were made as follows: active = hit-call score of the fitted dose curve at least 0.9, where 1 is the maximum; inconclusive = response in the unintended direction; inactive = score below 0.9.

guinea pig Opioid, Kappa 1 Receptor (OpiateK), OPRK1 (gene 100135587), sequence (P41144 whole entry, looked up): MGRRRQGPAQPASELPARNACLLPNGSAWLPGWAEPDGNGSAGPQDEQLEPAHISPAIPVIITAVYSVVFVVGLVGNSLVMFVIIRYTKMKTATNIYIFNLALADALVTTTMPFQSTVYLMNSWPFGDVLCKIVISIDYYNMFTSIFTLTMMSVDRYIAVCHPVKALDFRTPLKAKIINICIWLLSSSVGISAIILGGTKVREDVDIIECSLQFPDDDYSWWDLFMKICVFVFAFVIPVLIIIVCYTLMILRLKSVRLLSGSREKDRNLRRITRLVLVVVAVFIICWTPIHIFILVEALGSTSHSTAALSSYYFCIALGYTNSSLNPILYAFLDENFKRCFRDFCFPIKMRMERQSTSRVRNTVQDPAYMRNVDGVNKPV

The target in the first test is sheep Cyclooxygenase-1 (Cox1), PTGS1 (gene 443551) (UniProt P05979). The test is described as follows: NVS_ENZ_oCOX1: NovaScreen (NVS) Enzymatic Assay for sheep Cyclooxygenase-1 (Cox1) (AID 2283239).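 Also: actives reduce cyclooxygenase activity so potencies are for inhibitors.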 The method in brief: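 COX1 from ovine seminal vesicles, activity read colorimetrically about 0.66 h after dosing. Primary screen in duplicate at 25 uM; actives retested in concentration series; loss of signal fitted versus DMSO.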
sheep Cyclooxygenase-1 (Cox1), PTGS1 (gene 443551), sequence (P05979 whole entry, looked up): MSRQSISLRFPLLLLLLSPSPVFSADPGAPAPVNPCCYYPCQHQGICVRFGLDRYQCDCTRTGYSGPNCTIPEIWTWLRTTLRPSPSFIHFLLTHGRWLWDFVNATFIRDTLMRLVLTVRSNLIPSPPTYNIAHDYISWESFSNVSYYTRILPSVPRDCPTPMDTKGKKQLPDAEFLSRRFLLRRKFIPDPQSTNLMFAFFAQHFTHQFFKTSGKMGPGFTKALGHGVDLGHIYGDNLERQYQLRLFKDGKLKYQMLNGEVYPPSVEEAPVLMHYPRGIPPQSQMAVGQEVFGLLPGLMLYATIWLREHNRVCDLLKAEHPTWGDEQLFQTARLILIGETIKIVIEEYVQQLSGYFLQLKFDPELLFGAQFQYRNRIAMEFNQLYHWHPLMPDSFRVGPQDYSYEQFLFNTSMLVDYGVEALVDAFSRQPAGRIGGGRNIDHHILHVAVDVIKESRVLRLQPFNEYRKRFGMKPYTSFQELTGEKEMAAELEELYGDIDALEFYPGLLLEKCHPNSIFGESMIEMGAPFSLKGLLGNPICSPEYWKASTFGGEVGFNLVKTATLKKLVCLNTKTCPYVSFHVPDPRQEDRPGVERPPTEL
For the compound `Cc1ccc(C(C)(C)O)cc1`, the result was inactive.

What is called AC50 is the concentration giving half of the maximal activity seen. For the compound `CC(=O)CCC=C(C)CCC=C(C)C`, the half-maximal activity concentration (AC50) was 43.3 µM (active).

Take `CC(C)(O)CCc1ccccc1`: the compound was classed as inactive.

As to `O=C1OC2(c3ccc(O)cc3Oc3cc(O)ccc32)c2ccccc21`, the AC50 was 18.2 µM (active).

On to `CC(=O)c1ccc(C)cc1`, for which the result was inactive.

With `C=CCOCC(O)CO` (stereo unspecified), the concentration at half-maximal activity (AC50) is 25 µM (active).

With `c1ccc(Sc2ccccc2)cc1`, the compound was classed as inactive.

With `CC(O)COCC(C)O` (stereo unspecified), the call was inactive.

Turning to `CCCCCCCCCCCCS`, the AC50 is 25 µM (active).

`COc1ccccc1NC(=O)CC(C)=O`: the AC50 was 14.6 µM (active).

Consider `Cc1cc(N)n(-c2ccccc2)n1`, for which the result was inactive.

The target in another test is guinea pig Leukotriene D4 Receptor (LTD4), CYSLTR1 (gene 100135514) (UniProt Q2NNR5). The test is described as follows: NVS_GPCR_gLTD4: NovaScreen (NVS) G Protein-Coupled Receptor Assay for guinea pig Leukotriene D4 Receptor (LTD4) (AID 2283248). The essentials: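 Radioligand displacement on guinea pig lung membranes, 1 h incubation, filtration and scintillation counting; DMSO as negative control. Duplicate 25 uM primary screen, then singleton concentration-response up to 50 uM.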
guinea pig Leukotriene D4 Receptor (LTD4), CYSLTR1 (gene 100135514), sequence (Q2NNR5 whole entry, looked up): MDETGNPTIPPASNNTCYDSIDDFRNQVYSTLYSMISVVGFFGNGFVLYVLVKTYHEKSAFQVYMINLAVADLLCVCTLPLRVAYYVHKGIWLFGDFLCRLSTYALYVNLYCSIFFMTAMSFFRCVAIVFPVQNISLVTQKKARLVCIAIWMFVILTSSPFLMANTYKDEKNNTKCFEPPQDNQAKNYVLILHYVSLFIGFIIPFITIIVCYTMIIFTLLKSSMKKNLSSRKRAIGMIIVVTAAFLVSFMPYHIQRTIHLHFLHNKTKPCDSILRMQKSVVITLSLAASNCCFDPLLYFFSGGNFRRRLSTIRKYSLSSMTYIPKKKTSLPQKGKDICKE
`O=[N+]([O-])c1cc(N(CCO)CCO)ccc1NCCO`: the result was inactive.

Turning to `C#C[C@]1(O)CC[C@H]2[C@@H]3CCc4cc(O)ccc4[C@H]3CC[C@@]21C`, the compound was classed as inactive.

For `O=C1OC2(c3ccc(O)cc3Oc3cc(O)ccc32)c2ccccc21`, the call was inactive.

For the compound `CC1=CC(C)C(C=O)C(C)C1` (stereo unspecified) (tested in a mixture with another compound), the compound was classed as inactive.

For a further test, the target named is guinea pig Opioid, Kappa 1 Receptor (OpiateK), OPRK1 (gene 100135587) (UniProt P41144). The test is described as follows: NVS_GPCR_gOpiateK: NovaScreen (NVS) G Protein-Coupled Receptor Assay for guinea pig Opioid, Kappa 1 Receptor (OpiateK) (AID 2283252).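 Also: radioligand displacement from kappa opioid receptor in guinea pig cerebellar membranes; active means reduced radioligand binding relative to DMSO.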 The method in brief:
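Guinea pig cerebellar membranes, radioligand displacement with filter-based scintillation counting, 2 h after dosing. Primary screen single concentration 25 uM in duplicate; actives retested in concentration series; loss of binding fitted versus DMSO.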
Turning to `O=C(c1ccc(OCCN2CCCCC2)cc1)c1c(-c2ccc(O)cc2)sc2cc(O)ccc12`, the AC50 is 0.508 µM (active).

For `O=C1OC2(c3ccc(O)cc3Oc3cc(O)ccc32)c2ccccc21`, the compound was called inactive.

As for `CC/C(=C(\c1ccccc1)c1ccc(OCCN(C)C)cc1)c1ccccc1`, the compound was classed as inactive.

On to `Cc1cc(O)c(C)c(C)c1O`, for which the outcome was inactive.

Turning to `CCCCCC1C(=O)CCC1CC(=O)OC` (stereo unspecified), the call was inactive.

For `O=S1(=O)CC(Cl)(Cl)C(Cl)(Cl)C1`, the result was inactive.
